About 4,300 (8.3%) of roughly 52,000 compounds were called active. The list comes from a sample in which actives are over-represented; it also holds similar structures and randomly drawn compounds. Unmarked numbers belong to inactive results. No stated cut-off is given here; in the data, active means survival mostly below about 52% (no sharp cut-off); inactive means mostly above about 56%.
Tested on: DeltatarO mutant
Test: growth inhibition of S. aureus wild type versus tarO mutant, primary screen, teichoic acid synthesis inhibitors, RN4220, OD600 (AID 463173)
Details: OD600, 18 h, active compounds read low, screened at 18.75 µg/mL (by protocol)

Row | Structure (SMILES) | survival
1 | COc1cccc(CNC(=O)c2nn(-c3ccccc3Cl)nc2CO)c1 | 85%
2 | CCOC(=O)c1ccccc1NC(=O)c1nn(C)c2c1COc1ccccc1-2 | 59%
3 | CCOC(=O)c1sc(N2C(=O)c3oc4cc(C)c(C)cc4c(=O)c3C2c2cccc(O)c2)nc1C (stereo unspecified) | 78%
4 | CC1=C(C(=O)OC2CCCC2)C(c2c(Cl)cccc2Cl)CC(=O)N1 (stereo unspecified) | 71%
5 | Cc1ccc(CNC(=O)c2oc3ccc(S(=O)(=O)N4CCC(C)CC4)cc3c2C)cc1 | 57%
6 | CC(C)Oc1ccc(C(=O)N2CCN(CCc3ccccn3)CC2)cc1 | 68%
7 | Oc1ccccc1-c1nc(/C=C/c2ccccc2)nn1-c1ccccc1 | 7% (active)
8 | COc1cc(NC(=O)C2CCN(c3cnc4ccccc4n3)CC2)cc(OC)c1OC | -5% (active)
9 | O=C(Nc1cccc(F)c1)c1ccc2c(c1)N(Cc1ccccc1)C(=O)c1ccccc1S2(=O)=O | 80%
10 | CCCC(=O)c1ccc(OC(=O)c2c(-c3ccccc3Cl)noc2C)cc1 | 102%
11 | CCN1C(=O)C(O)(C(C)C(=O)c2ccccc2)c2ccccc21 (stereo unspecified) | 57%
12 | Cc1ccc(S(=O)(=O)N(CC(=O)NCCc2ccc(Cl)cc2)c2ccccc2C)cc1 | 49% (active)
13 | Cc1ccc(C)c(NC(=O)CSc2ncc3c(n2)-c2ccc(Cl)cc2N(C)S3(=O)=O)c1 | 74%
14 | CC(C)c1ccc(CNc2nc(-c3ccco3)nn2C(=O)c2ccc([N+](=O)[O-])cc2)cc1 | 79%
15 | COc1ccc(S(=O)(=O)NCCc2nnc3ccc(SCC(=O)Nc4cc(C)cc(C)c4)nn23)cc1 | 63% (active)
16 | COc1cc(OC)c(NC(=O)CCCn2nc(C)c3c(C)n(-c4ccccc4)nc3c2=O)cc1Cl | 32% (active)
17 | Cc1ccc(C2CCN(C(=O)c3cnn(-c4ccc(C)c(C)c4)c3C3CCN(C(=O)OC(C)(C)C)CC3)C2)cc1 (stereo unspecified) | 90%
18 | CCOC(=O)c1c(C)oc2nc(C)nc(NCC3CCN(Cc4cccc(Cl)c4)CC3)c12 | 62%
19 | COC(=O)c1cc2oc(C)cc2n1CC(=O)Nc1ccc(OC)c(OC)c1 | 131%
20 | Cc1ccc(Cl)cc1NC(=O)CCC(=O)NCc1ccco1 | 74%
21 | COc1ccc(CCNC(=O)CCc2c(C)nc3c(c(C)nn3-c3ccc(C)cc3)c2C)c(OC)c1 | 107%
22 | CCOc1ccc(C(=O)NCCn2cc(SCC(=O)Nc3ccccc3)c3ccccc32)cc1 | 71%
23 | COc1cccc(NC(=O)CCSc2nc(-c3ccco3)cc(C(F)(F)F)n2)c1 | 27% (active)

Row | Structure (SMILES) | survival
24 | O=C(CC1N=C2c3ccccc3N=C(SCc3ccc(Cl)cc3)N2C1=O)NCc1cccs1 (stereo unspecified) | 75%
25 | CC(C)(C)CC(=O)NCC(c1ccc2c(c1)OCO2)N1CCOCC1 (stereo unspecified) | 80%
26 | CCOc1ccccc1NC(=O)c1sc2nc3c(cc2c1N)CN(Cc1ccccc1)CC3 | 63%
27 | Cc1cccc(C)c1OCc1cc(=O)n2c(-c3ccccc3)csc2n1 | 19% (active)
28 | CCOC(=O)c1c(Nc2cc(C)cc(C)c2)nnc(-c2ccccc2)c1-c1ccccc1 | 32% (active)
29 | CCOC(=O)C1CCN(C(=O)CSc2c3c(nc4ccc(Cl)cc24)CCCC3)CC1 | 39% (active)
30 | O=C(NC1CCCCC1)c1ccc(S(=O)(=O)N2CCCC2)cc1 | 79%
31 | Cc1ccc(C(=O)NCC(c2ccco2)S(=O)(=O)c2ccc(Cl)cc2)cc1C (stereo unspecified) | 55%
32 | Cc1nc2ccn(Cc3cccnc3)c(=O)c2cc1C(=O)NCc1ccc(Cl)cc1 | 69%
33 | COc1ccc(CCNC(=O)c2ccc3c(c2)N(Cc2cc(C)ccc2C)C(=O)c2ccccc2S3=O)cc1OC (stereo unspecified) | 70%
34 | Cc1ccc(NS(=O)(=O)c2ccc3c(c2)NC(=O)C(C)C(=O)N3)cc1F (stereo unspecified) | 69%
35 | CC(C)C(=O)Nc1nnc(S(=O)(=O)N2c3ccccc3CC2C)s1 (stereo unspecified) | 87%
36 | CCS(=O)(=O)N1CCc2cc(C(=O)Nc3ccc(OC)c(Cl)c3)ccc21 | 47%
37 | COc1ccc(Cl)cc1NS(=O)(=O)c1ccc2c(c1)NC(=O)CC(=O)N2 | 88%
38 | Cn1c(SCC#N)nc2c(c1=O)C1(CCCCC1)Cc1ccccc1-2 | 103%
39 | COc1ccc(-n2nc3cc(C)c(NC(=O)c4ccc(-c5ccc(Cl)cc5)o4)cc3n2)cc1 | 45%
40 | Cc1ccc(-n2c(=O)c3c(cnn3C)n(CC(=O)Nc3c(C)cccc3C)c2=O)cc1 | 85%
41 | CC(C)(C)OC(=O)N1CCC(c2c(C(=O)NCc3ccccc3)cnn2-c2ccc(F)cc2)CC1 | 128%
42 | O=C(Cn1ccn(-c2ccc(F)c(F)c2)c(=O)c1=O)NCc1ccccc1 | 62%
43 | CCOC(=O)C1CCCN(C(=O)Cn2ncc3c(C)n(Cc4ccc(Cl)cc4)c(C)c3c2=O)C1 (stereo unspecified) | 59%
44 | CCOC(=O)C1=C(C)N=C2SCCC(=O)N2C1c1ccc(OCc2ccccc2)c(OC)c1 (stereo unspecified) | 133%
45 | COc1ccc2c(Sc3ccc(Cl)cc3)c(C(=O)NCCCN3CCCCC3)[nH]c2c1 | -1% (active)
46 | Cc1ccc(O)c(NC(=O)CCSc2nc(-c3ccco3)cc(C(F)(F)F)n2)c1 | 28% (active)

Row | Structure (SMILES) | survival
47 | Cc1cc(C(=O)NCc2ccc(C(=O)O)o2)c(C)o1 | 58% (active)
48 | COc1ccc(S(=O)(=O)N2CCN(Cc3nc4ccc(C)cc4o3)CC2)cc1OC | 84%
49 | COc1ccc(N2CCN(C(=O)CCc3c(C)nc4cc(-c5ccc(Cl)cc5)nn4c3C)CC2)cc1 | 116%
50 | CCOc1ccc(NC(=O)N2CCC(CN3CCC(C)CC3)CC2)cc1 | 117%
51 | CCOc1ccccc1CNC(=O)C1CCN(S(=O)(=O)c2ccc3c(ccn3C)c2)CC1 | 96%
52 | CCOC(=O)c1cnc2c(ccc3ccccc32)c1Nc1ccccc1OCC | 126%
53 | Cc1c(NC(=O)c2ccc(OC(C)C)cc2)cccc1-c1nc2ncccc2o1 | 47%
54 | CCOC(=O)c1[nH]c2c(c1Cc1ccccc1)C(=O)CC(c1ccc(Cl)cc1)C2 (stereo unspecified) | 92%
55 | CCN(c1cccc(C)c1)S(=O)(=O)c1cc(Br)cc2c1N(C(C)=O)C(C)C2 (stereo unspecified) | 51% (active)
56 | COc1ccc(CNC(=O)c2ccc3nc(CCc4ccccc4)oc3c2)c(OC)c1 | 135%
57 | CC(C)c1ccc(NC(=O)c2ccc(F)c(S(=O)(=O)N3CCc4ccccc43)c2)cc1 | 83%
58 | Cc1ccc(Nc2nc(N)nc(CSc3nccn3C)n2)cc1 | 93%
59 | COc1ccc(CCNC(=O)c2cc3c(=O)n(C)c4ccccc4c3s2)cc1OC | 65%
60 | CCOc1ccc(NC(=O)Cn2c(=O)n(-c3cccc(OC)c3)c(=O)c3c4c(sc32)CCCC4)cc1 | 95%
61 | CCOc1ccc(-n2c(SCC(=O)NC3CCCC3)nnc2-c2ccoc2C)cc1 | 92%
62 | COc1cc(N(C(=O)Cn2nnc3ccccc32)C(C(=O)NCC2CCCO2)c2ccc(F)cc2)ccc1-n1cnnn1 (stereo unspecified) | 105%
63 | Cc1cccc(NS(=O)(=O)c2ccc3c(c2)CCN3C(=O)C2CCC2)c1 | 69%
64 | Cc1cc(C)n(CCc2nc3c4ccccc4nc(N4CCN(c5cccc(C)c5C)CC4)n3n2)n1 | 86%
65 | COc1cccc(C(=O)N2c3ccc(C)cc3C(C)(c3ccccc3)CC2(C)C)c1 (stereo unspecified) | -5% (active)
66 | Cc1nn2c(-c3ccccc3)cc(-c3ccccc3)nc2c1-c1ccc(Cl)cc1 | 78%
67 | COc1ccc(CNC(=O)C(CC(C)C)N2Cc3ccccc3C2=O)cc1 (stereo unspecified) | 126%
68 | CCOC(=O)c1cnc2c(C)cc(C)cc2c1Nc1cccc(C(=O)O)c1 | 5% (active)
69 | COc1ccc(Cl)cc1NC(=O)C(OC)c1ccccc1 (stereo unspecified) | 83%

Row | Structure (SMILES) | survival
70 | COc1cc(OC)c(NC(=O)CCNS(=O)(=O)c2ccc3c(c2)oc(=O)n3C)cc1Cl | 83%
71 | Cc1cn2c(=O)cc(COC(=O)c3ccc(NC(=O)c4ccccc4C)cc3)nc2s1 | 101%
72 | CN(c1ccccc1)S(=O)(=O)c1nnc(NC(=O)C2CCCCC2)s1 | 65%
73 | COc1ccccc1Cc1nc2ccccc2nc1SCC(=O)NCc1ccccc1Cl | 135%
74 | CCOc1ccc(-c2c(C)nn3c(C)c(C(=O)NCc4cccc(OC)c4)cnc23)cc1OCC | 77%
75 | COc1ccc(Nc2c(-c3ccc(C)o3)nc3cc(C)ccn23)cc1 | 75%
76 | Cc1ccc(OCC(=O)N(Cc2ccc(Cl)cc2)Cc2ccco2)cc1C | 58%
77 | COc1ccc(S(=O)(=O)N(CCc2ccccc2)CC(=O)Nc2cc(C)ccc2C)cc1 | 48%
78 | COc1ccc(CCNC(=O)Cn2c(=O)n(-c3ccccc3)c(=O)c3c(C)c(C)sc32)cc1OC | 84% (active)
79 | CC1=C(c2ccc(C)cc2)S(=O)(=O)NC1=NCc1cccc(F)c1 | 92%
80 | CCCCOc1ccc(C2=NC(c3ccncc3)=Nc3ccc(Br)cc3N2)cc1 | 12% (active)
81 | CCOCN(C(=O)Cn1c(CC(C)C)nc2ccccc21)c1c(C)cccc1CC | -12% (active)
82 | COC(=O)c1scc(-c2ccc(C)cc2)c1S(=O)(=O)N1CCN(c2ccccc2)CC1 | 72%
83 | COc1ccccc1N1CCN(C(c2ccc(Cl)cc2)c2nnc(-c3cccc(F)c3)o2)CC1 (stereo unspecified) | 62%
84 | Cc1ccc(Cl)cc1Nc1nn2c(=O)c3ccc(C(=O)NC4CCC(C)CC4)cc3nc2s1 (stereo unspecified) | 100%
85 | Cc1cc(=O)[nH]c(Nc2nc3ccccc3[nH]2)n1 | 71%
86 | Cc1ccc(N2CC3=C(C2=O)C(c2ccc(Br)cc2)NC(=O)N3C)cc1 (stereo unspecified) | 74%
87 | COc1cc2[nH]c(=O)n(Cc3ccc(C(=O)N4CCN(c5cc(Cl)ccc5C)CC4)cc3)c(=O)c2cc1OC | 58%
88 | O=S(=O)(Nc1ccc(-c2ccc(N3CCCCC3)nn2)cc1)c1ccc(OC(F)(F)F)cc1 | 82%
89 | COc1cc(Cl)c(C)cc1NC(=O)c1cn(C2CCCC2)c(=O)c2c1c1ccccc1n2C | 109%
90 | Cc1ccccc1C(=O)Nc1cccc(OCc2cc(=O)n3cccc(C)c3n2)c1 | 77%
91 | COc1ccccc1CNC(=O)CCCn1c(=O)c2cccn2c2ccccc21 | 76%
